# Source: PubChem BioAssay (NCI)
# About 83,000 compounds went through this panel and 20% of them were active in at least one assay; those are over-represented in the sample as a whole.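 Cells were grown in 96-well plates and exposed to the test compound at a single concentration for 48 hours; results are reported as percent growth, with values below 10 considered active.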 Unmarked numbers belong to inactive results. Activity calls are given as the source filed them.
# Legend:
# Assay in all cases: NCI-60 one-dose screen, 48 h (100 = growth as untreated, 0 = no growth, -100 = all killed)
# Conditions in all cases: 10 µM unless noted
# DU-145 prostate = system: DU-145 prostate
# K-562 leukemia = system: K-562 leukemia
# MALME-3M melanoma = system: MALME-3M melanoma
# MDA-MB-231 breast = system: MDA-MB-231 breast
# SF-268 CNS = system: SF-268 CNS
# SF-295 CNS = system: SF-295 CNS
# SF-539 CNS = system: SF-539 CNS
# UACC-257 melanoma = system: UACC-257 melanoma
SMILES,growth (DU-145 prostate),growth (K-562 leukemia),growth (MALME-3M melanoma),growth (MDA-MB-231 breast),growth (SF-268 CNS),growth (SF-295 CNS),growth (SF-539 CNS),growth (UACC-257 melanoma)
CCN(CC)c1ccc2c(c1)Oc1nc(N)c(C#N)c(N)c1C2Sc1ccc(C)cc1 (configuration not stated),-95.5% (active),0.301% (active),-92.9% (active),-87.3% (active),-52.7% (active),-93.3% (active),-97.8% (active),-74.2% (active)
Nc1ncc(-c2ccc3ncnc(Nc4cccc(Cl)c4F)c3c2)cn1,48.9%,80.5%,49.3%,55.3%,53.8%,44.9%,68.4%,89.4%
Cn1ccnc1C(=O)/C=C/c1ccc(CNC(=O)c2ccc(S(F)(F)(F)(F)F)cc2)cc1,13.8%,18.9%,89.9%,5.17% (active),6.38% (active),26.8%,-36% (active),89.9%
NC(N)=Nc1ccc(Oc2cccc(NC(N)=Nc3ccc(I)cc3F)c2)cc1,97.6%,69.9%,83%,83.6%,36.4%,77.3%,62.6%,86.4%
Cc1c(Cl)cccc1S(=O)(=O)Nc1ccc2c(c1)C(=O)N(C1CCC(=O)NC1=O)C2=O (configuration not stated),108%,101%,55%,46.8%,82.1%,91.7%,102%,113%
CCOP(=O)(OCC)OC[C@]12CCC(C)(C)C=C1[C@H]1CC[C@@H]3[C@@]4(C)CC[C@H](OP(=O)(OCC)OCC)C(C)(C)[C@@H]4CC[C@@]3(C)[C@]1(C)CC2,-70.2% (active),4.74% (active),-12.8% (active),-55.2% (active),-59.7% (active),-66.2% (active),-84.1% (active),-8.01% (active)
CC(=O)N1C(=S)NC(=O)C1CC(C)C (configuration not stated),110%,106%,102%,103%,102%,102%,102%,104%
O=C1Nc2ccccc2/C1=C/c1ccc(COCC2CO2)n1-c1ccc(O)cc1 (configuration not stated),111%,107%,62.9%,94.9%,98.7%,109%,96.8%,102%
CCOC(=O)C(=O)/C(=C\c1ccc(Cl)cc1)C(=O)N1C(=S)NC(=O)C1CC(C)C (configuration not stated),85.2%,102%,99.8%,90.8%,100%,99.9%,103%,105%
COc1ccc2c(c1)Oc1nc(N)c(C#N)c(N)c1C2Sc1ccc(C)cc1 (configuration not stated),-50% (active),4.37% (active),-57% (active),-77.1% (active),50%,92.9%,-34% (active),9.55% (active)
COc1ccc(NC(=O)CSc2nnc(-c3ccc4nc(-c5ccc(OC)c(OC)c5)[nH]c4c3)o2)cc1OC,91.3%,108%,83.3%,93.5%,93.3%,107%,93.3%,106%
O=C(NCc1ncc[nH]1)c1ccc(-c2nc3ccc4[nH]ncc4c3c3c2CCCC3)cc1,21.6%,14.7%,-14.7% (active),10% (active),3.81% (active),31.5%,-2.48% (active),27%
O=C(NNc1nc2cc(F)cc(F)c2n2cccc12)c1cnccn1,22.4%,14.3%,23.1%,33.4%,21.9%,10.9%,7.61% (active),3.96% (active)
COc1cc(/C=C2\C(=O)Nc3cc(Cl)ccc32)ccc1OCc1ccc(F)cc1,104%,97.7%,92.7%,92.1%,101%,97.1%,95%,109%
COc1ccc(NC(=O)CSc2nnc(-c3ccc4nc(-c5ccccc5)[nH]c4c3)o2)cc1,104%,84.2%,99.2%,97.1%,101%,102%,96.2%,106%
O=C(O)c1ccc(-n2cc(CNc3cc(F)c(F)c(F)c3)c(-c3cccc(F)c3)n2)cc1,101%,84.3%,67.2%,94.4%,106%,37.1%,97.1%,95.1%
Cc1nc(-c2ccccc2O)ccc1C(=O)N=Nc1c(O)[nH]c2ccc(Br)cc12,113%,113%,85.4%,87.6%,96.7%,104%,95.7%,104%
CC/C(=C/c1cc(OC)ccc1O)c1ccc2cc(OC)ccc2[o+]1,68.6%,20.3%,53.1%,66.2%,61.6%,52.2%,52.7%,65.6%
CCn1c(SCC(=O)Nc2cccc(C(=O)/C=C/c3cc(OC)c(OC)c(OC)c3)c2)nc2ccccc2c1=O,13.9%,13.4%,61.8%,23.4%,37.7%,75%,24%,67.7%
CCC(CC)N1C(=O)/C(=c2\sc3n(c2=O)NC2C(N=3)N(CC)C(=O)N2CC)c2ccccc21 (configuration not stated),52%,26%,65.2%,53.2%,63.4%,20.3%,25.2%,86.1%
CN1CCN(c2ccc(/C=N/Nc3nc4ccccc4c(=O)n3-c3ccccc3)cc2)CC1,109%,103%,102%,105%,90.7%,101%,101%,114%
O=C(O)c1ccc(-n2cc(CNc3cc(F)c(F)c(F)c3)c(-c3ccc(F)cc3)n2)cc1,98.3%,71.1%,76.5%,95.4%,105%,72.3%,93.5%,105%
CCCCCc1ccc(S(=O)(=O)Nc2cc(-c3csc(NC(=O)CN4CCN(C)CC4)n3)ccc2N2CCN(C)CC2)cc1,15.9%,1.1% (active),-91.4% (active),-52.7% (active),-33.5% (active),-63.9% (active),-86.2% (active),-58.4% (active)
O=C(CNc1nc(-c2cccc([N+](=O)[O-])c2)cs1)Nc1cccc(Cl)c1,112%,97.1%,104%,101%,99.7%,102%,101%,118%
Cc1ccc2c(c1)C13C(=C2Br)CCCN1C(=O)c1ccccc13 (configuration not stated),102%,46.3%,85.3%,93.7%,90.6%,94.2%,98.4%,93.3%
COc1ccc(NC2=C(Cl)C(=O)c3nc(C)ccc3C2=O)cc1OC,93%,7.18% (active),94.5%,73%,84.7%,104%,103%,91%
COc1ccccc1NC1=C(Cl)C(=O)c2nc(C)ccc2C1=O,-57.3% (active),-21.1% (active),-55.9% (active),-57.3% (active),47.4%,96.6%,1.78% (active),-82.7% (active)
COc1c(N2CC3CCCNC3C2)c(F)cc2c(=O)c(C(=O)N/N=C/c3ccc4c(c3)OCO4)cn(C3CC3)c12 (configuration not stated),68.9%,2.44% (active),90.3%,41.3%,79.4%,44.2%,-60.4% (active),85.3%
CN(C)CCNC(=O)c1ccc(-c2nc3ccc4[nH]ncc4c3c3c2COCC3)cc1,4.89% (active),8.14% (active),-24% (active),-5.19% (active),-16.2% (active),3.44% (active),-53% (active),22.1%
